Bioassay records from PubChem BioAssay.
Pf Dd2 inh: qHTS Primary assay for Inhibitors of Plasmodium falciparum Dd2 growth in vitro; 120,000 tested, 4.3% active; P. falciparum Dd2 growth, SYBR Green, 72 h; Potency, µM (highest dose often 28.9 µM), for inactives: top-dose activity, negative = inhibition, usual class: inhibitors; active means well fitted inhibition curve with a large enough effect;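 further: plate controls were DMSO vehicle for no effect and reference drug for full effect; nearly all actives have a fitted effect of over 65% in size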
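Infected erythrocytes (Dd2, 0.3% parasitemia, 2.5% hematocrit final) are added to compound in RPMI-1640/Albumax II medium, grown 72 h at 37C in low oxygen, then lysed with saponin/Triton-X containing SYBR Green and read by fluorescence.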
* = called active by the depositor; [ ] = dose if it differs, or a comment. Shown is part of a subset that was picked to be rich in hits. Potency means the concentration at half of the fitted maximal effect.

How did CN1CCC2(CC1)CN(C(=O)c1cncc(Br)c1)Cc1ccccc1O2 do in these assays?
Pf Dd2 inh: -3%

What do the screens show for `O=C1CCC(C(=O)N2CCN(c3ccc(Cl)cn3)CC2)CN1CCc1ccccn1` (configuration not stated)?
Pf Dd2 inh: -13%

Results for N[C@H]1CCN2C(=O)c3cc(-c4ccc5c(c4)OCO5)ccc3NC(=O)[C@H]12 ?
Pf Dd2 inh: 0%[44.1 µM]

Results for O=C1CCCN1CCCN1C(=O)[C@H]2CN(Cc3cccc(F)c3F)C[C@H]2C1=O ?
Pf Dd2 inh: 5%

Results for O=C(c1ccc2cc[nH]c2c1)N1CCN(C(=O)c2nnn3c2COC(c2ccc(Cl)cc2)C3)CC1 (configuration not stated) ?
Pf Dd2 inh: -20%

What do the screens show for `CN(C)c1ccc(CN2CCC(c3nc4ncccc4[nH]3)C2)cc1` (configuration not stated)?
Pf Dd2 inh: -7%

Results for O=C(O)C1CCc2nnc(C3CCCN(C(=O)Cc4ccccc4)C3)n21 (configuration not stated) ?
Pf Dd2 inh: inactive

What do the screens show for `COc1cccc(CNC(=O)C2Cn3cccc3C(=O)N2Cc2ccccc2)c1` (configuration not stated)?
Pf Dd2 inh: -18%

What do the screens show for `COc1cccc(CCC(=O)N2C[C@@H](C(N)=O)[C@H](c3nc(C)no3)C2)c1`?
Pf Dd2 inh: 11%

Results for Cc1c(C2c3nc[nH]c3CCN2Cc2ccc(CO)o2)oc2ccccc12 (configuration not stated) ?
Pf Dd2 inh: -15%

What do the screens show for `O=C(CCn1cnnn1)N1CCC2(CC1)Nc1ccccc1NC2=O`?
Pf Dd2 inh: 5%

How did COCCn1cc(CN2CCN(Cc3ccccc3F)CC2)ccc1=O do in these assays?
Pf Dd2 inh: 22%

How did CCN1c2cc(C(=O)Nc3ccc(C(N)=O)cc3)ccc2C(=O)N2CCCCC21 (configuration not stated) do in these assays?
Pf Dd2 inh: inactive

What do the screens show for `CCOC(=O)C1=C(CN2CCN(c3ccc(OC)cc3)CC2)NC(=O)NC1c1ccc(Cl)cc1` (configuration not stated)?
Pf Dd2 inh: -16%

How did Cc1ccc(C(=O)N2CCc3nnc([C@@H]4C[C@@H](O)CN4C(C)C)n3CC2)cn1 do in these assays?
Pf Dd2 inh: inactive

Results for COc1ccccc1OCc1nc2c(n1Cc1ccccc1)C(=O)N(CC1CC1)CCN2 ?
Pf Dd2 inh: inactive

What do the screens show for `COc1ccc(NC(=O)C2Cc3ccccc3CN2S(=O)(=O)c2ccccc2)cc1OC` (configuration not stated)?
Pf Dd2 inh: -25%

Results for Cc1noc([C@@H]2CN(C(=O)c3ccco3)C[C@H]2COCC2CC2)n1 ?
Pf Dd2 inh: 12%

Results for CC(C)NC(=O)N1CCC[C@@H](O)[C@H](NC(=O)c2ccc(OCCN3CCCC3)cc2)C1 ?
Pf Dd2 inh: -17%[44.1 µM]

Results for Cc1c(C)n(Cc2ccccc2)c2ccc(C(=O)NCc3ccccc3F)cc12 ?
Pf Dd2 inh: -11%

What do the screens show for `O=C(CCC1CCCN(S(=O)(=O)c2cccc(F)c2)C1)NC1CCCCC1` (configuration not stated)?
Pf Dd2 inh: inactive

How did COc1cccc(Nc2ncc3c(n2)C(C)(C(=O)Nc2nc(C)cs2)CC3)c1 (configuration not stated) do in these assays?
Pf Dd2 inh: -5%[44.1 µM]

What do the screens show for `COCCN1C(=O)c2ccccc2C(C(=O)NCCC(C)C)C12CCCC2` (configuration not stated)?
Pf Dd2 inh: -19%

How did N#Cc1ccc(CN2CCCCCCNC(=O)CC2c2ccccc2)cc1 (configuration not stated) do in these assays?
Pf Dd2 inh: inactive

Results for O=C(NC1CCNCC1)C1CCN(c2nc(-c3ccccc3)nc3c2CCC3)CC1 ?
Pf Dd2 inh: -11%

How did OCC1CN(C2CCC2)CC12CCN(Cc1cc(F)c(F)c(F)c1)CC2 (configuration not stated) do in these assays?
Pf Dd2 inh: -12%

Results for CCOC(=O)C1CCN(C(=O)C2CCN(C3=NS(=O)(=O)C(c4ccc(C)cc4)=C3CC)CC2)CC1 ?
Pf Dd2 inh: 11µM*

How did COc1ccc(C2Cn3nnc(C(=O)N4CCC(C(=O)NC5CCCCCCC5)CC4)c3CO2)cc1 (configuration not stated) do in these assays?
Pf Dd2 inh: -17%

How did O=C(N1CCCC1)N1CCN(c2ncnc3sccc23)CC(O)C1 (configuration not stated) do in these assays?
Pf Dd2 inh: -3%

How did Cc1ccccc1CNC(=O)c1ccc2c(c1)N(Cc1ccccc1)CCS2 do in these assays?
Pf Dd2 inh: 4%

What do the screens show for `COc1ccc(N2CCN(CC(O)COc3c(OC)cccc3OC)CC2)cc1` (configuration not stated)?
Pf Dd2 inh: 12%

How did CCOc1ccccc1NC(=O)Cn1c(N2CCN(c3ccccc3)CC2)nc(C)cc1=O do in these assays?
Pf Dd2 inh: 5.6µM*

What do the screens show for `COc1ccccc1CN1COc2ccc3c(oc(=O)c4ccccc43)c2C1`?
Pf Dd2 inh: 0.56µM*

What do the screens show for `Cc1cccc(N2Cc3c(ncnc3NCc3ccc(C(F)(F)F)cc3)CN(C)C2=O)c1`?
Pf Dd2 inh: 1%

Results for COc1ccc(Nc2nc(-c3ccccc3)c3cc(Br)ccc3n2)cc1 ?
Pf Dd2 inh: -18%

How did O=C(Cc1cccc(F)c1)N1CCCC(c2nc(C3CCOCC3)no2)C1 (configuration not stated) do in these assays?
Pf Dd2 inh: 21%

What do the screens show for `CCC(=O)N1CCc2cc(S(=O)(=O)CCC(=O)N3CCN(c4cccc(Cl)c4)CC3)ccc21`?
Pf Dd2 inh: -12%

How did O=C(O)COCC(=O)N[C@H]1CCN2C(=O)c3cc(/C=C/c4ccccc4)ccc3NC(=O)[C@H]12 do in these assays?
Pf Dd2 inh: -6%

Results for COc1ccc(C)cc1NC(=O)N(Cc1ccc(C)o1)C1CCN(C(C)=O)CC1 ?
Pf Dd2 inh: -17%

Results for O=C(O)COc1ccc(-c2nccc3c2C(=O)N(Cc2cccc(C(F)(F)F)c2)CC(CNC(=O)c2cccc(Cl)c2)O3)cc1 (configuration not stated) ?
Pf Dd2 inh: 10µM*

What do the screens show for `CSc1cccc(NC(=O)COc2cccc(-c3nnc4n3CCCC4)c2)c1`?
Pf Dd2 inh: 11µM*

Results for COc1ccc(S(N)(=O)=O)cc1C(=O)NC1CCOC2(CCOCC2)C1 (configuration not stated) ?
Pf Dd2 inh: -16%

How did COc1nc2c(cc1CNC(=O)C1CCCO1)C(=O)N(CCc1ccccn1)C2 (configuration not stated) do in these assays?
Pf Dd2 inh: -19%

What do the screens show for `CCC(C)NC(=O)c1sc2nc(C)c(C(=O)Nc3ccc(Cl)cc3)c(-c3ccc(Br)cc3)c2c1N` (configuration not stated)?
Pf Dd2 inh: 18%

Results for COc1ccc(CN2CC[C@H]3COC(=O)N3c3cc(C)ccc3C2)cc1 ?
Pf Dd2 inh: inactive

Results for COc1ccc(NC2=C(c3ccc(C(F)(F)F)cc3)C(=O)c3ccccc32)cc1 ?
Pf Dd2 inh: 0.45µM*

How did CCC[C@H](N)C(=O)N1CCC2(CCC(=O)N(Cc3cnc(C)cn3)C2)CC1 do in these assays?
Pf Dd2 inh: -5%
